# DT40 TDP1 no CPT: qHTS for Inhibitors of human tyrosyl-DNA phosphodiesterase 1 (TDP1): qHTS in cells in absence of CPT; DT40 Tdp1-/- hTDP1 cells, no CPT, ATP luminescence, 48 h; Potency, µM (top dose mostly 46.2 µM), for inactives: top-dose activity change, negative = growth inhibition, actives largely listed as inhibitors; hit rate 15% among 420,000; AID 686978, 2013; note: nearly all actives have a fitted effect of over 55% in size
#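 Chicken DT40 Tdp1-/- cells complemented with human TDP1, screened without camptothecin (DMSO vehicle only), 400 cells/well. Compounds pin-transferred, cells incubated at 37 °C for at least 48 hr. Growth read as ATP-dependent luminescence (CellTiter-Glo, 30 min at RT).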
# PLK1 PBD block: blocks phosphopeptide binding to human PLK1 polo-box domain; Plk1 PBD binding of FITC phosphopeptide, fluorescence polarization; Potency, µM, for inactives: max response, negative = inhibition, most hits filed as inhibitors; hit rate 2.8% among 360,000; note: series mostly up to about 57 µM; nearly all actives have a fitted effect of over 65% in size
# KAT2A inh: inhibitors of human GCN5L2 histone acetyltransferase | GCN5L2 HAT assay, ThioGlo1 CoA-SH fluorescence | Q92830 | Potency, µM (titrated, usually from 58.9 µM), without a hit: top-dose activity change, negative = inhibition, actives largely listed as inhibitors | AID 504327 | hit rate 0.21% among 390,000
#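 Free CoA generated was detected with ThioGlo1 (50uM) fluorescence at Ex340nm/Em540nm, read immediately and after 20 min at room temperature. Enzyme, 20 nM in HEPES pH 7.5 buffer, saw compounds 15 min before adding 75uM H3(1-25) peptide and 70uM acetyl-CoA.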
# VDR inhibitor: vitamin D3 receptor (human) inhibition; VDR-SRC2-3 peptide fluorescence polarization, 2 h; hit rate 0.93% among 400,000; Potency, µM, for inactives: max response, negative = inhibition, usual class: inhibitors
# Target sequence (P11473 whole entry, looked up): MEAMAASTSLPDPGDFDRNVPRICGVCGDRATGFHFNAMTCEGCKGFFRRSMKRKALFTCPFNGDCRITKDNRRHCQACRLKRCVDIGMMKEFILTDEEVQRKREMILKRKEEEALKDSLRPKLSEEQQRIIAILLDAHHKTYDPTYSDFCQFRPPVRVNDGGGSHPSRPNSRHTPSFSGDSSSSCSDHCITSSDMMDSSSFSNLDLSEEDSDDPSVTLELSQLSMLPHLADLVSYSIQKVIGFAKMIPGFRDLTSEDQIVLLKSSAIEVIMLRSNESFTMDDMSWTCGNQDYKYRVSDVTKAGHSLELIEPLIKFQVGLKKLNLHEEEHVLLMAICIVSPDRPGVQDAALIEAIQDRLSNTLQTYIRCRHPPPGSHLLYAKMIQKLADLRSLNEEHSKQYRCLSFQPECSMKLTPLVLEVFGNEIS
#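 Signal is fluorescence polarization, reporting how far test compounds block the interaction of VDR with the SRC2-3 coregulator peptide after a 2 h room-temperature incubation.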
# DT40 TDP1 CPT: DT40-hTDP1 cell growth loss with CPT | chicken DT40 Tdp1-/-;hTDP1 cells + 20 nM CPT, ATP luminescence, 48 h | Potency, µM (top dose mostly 46.2 µM), for inactives: top-dose activity change, negative = growth inhibition, usual class: inhibitors | hit rate 12% among 420,000; note: nearly all actives have a fitted effect of over 55% in size
#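 Chicken DT40 Tdp1-/- cells stably complemented with human TDP1 were seeded at 400 cells/well in medium containing 20 nM camptothecin, exposed to pin-transferred compounds, and grown at 37 °C for at least 48 hr. Viability was read as ATP luminescence.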
# TDP1 block: blocks human tyrosyl-DNA phosphodiesterase 1. Q9NUW8. recombinant TDP1, AlphaScreen DNA substrate cleavage. Potency, µM (series often up to 130 µM), for inactives: at the top dose activity change, negative = inhibition, hits mostly inhibitors. hit rate 0.28% among 350,000. AID 485290; note: nearly all actives have a fitted effect of over 40% in size
#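 Tdp1 1 nM final; 15 min RT w/ cpd; substrate 15 nM, 5 min; beads 10 ug/ml, 10 min; AlphaScreen read. Neg ctrl: no enzyme.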
# Numbers without * were called inactive; ? = inconclusive; nt = no result shown; [ ] = remark or other dose. Sampled rows, rich in hits. Any-hit rate of the full collection: about 18%. Calls come from the whole dose curve; as a rule, active = well fitted curve in the direction sought with a large enough effect; inconclusive = small, poorly fitted or top-dose-only effect, or another doubt; inactive = no such curve, though single readings can be large; an effect the other way counts as inactive or inconclusive. % is set by controls: 0 for no effect and ±100 for the full control effect; potency is the fitted concentration of half-maximal effect.
SMILES,DT40 TDP1 no CPT,PLK1 PBD block,KAT2A inh,VDR inhibitor,DT40 TDP1 CPT,TDP1 block
CCc1nc2ccc(C(=O)Nc3cccc(OC)c3)cn2c1N(CC)CCOC,18µM*,0%,nt,nt,13µM*,nt
CC/C(=N\NC(=O)CCC(=O)NCc1ccccc1)c1ccc(O)cc1,4.1µM*,?,7%,12%,2.9µM*,-4%
CCOc1ccc(CNC(=O)C2CCN(C(=O)N3CC(C)Oc4ccccc43)CC2)cc1 (stereo not drawn),?,-3%,0%,3%,?,nt
CCOc1ccc2[nH]c3c(N4CCN(c5ccccn5)CC4)ncnc3c2c1,16µM*,-3%,-16%,19%,8.9µM*,10%
COc1ccc(C)cc1NC(=O)C1CCN(S(=O)(=O)c2ccc3c(c2)C(C)(C)C(=O)N3C)CC1,?,-1%,0%,12%,?,nt
COc1ccc(-n2c(CCNC(=O)c3ccc(-c4cccc(F)c4)cc3)nnc2SC)cc1,?,nt,nt,nt,-1%[9.04 µM],nt
Cc1ccc(S(=O)(=O)N(CC(=O)N2CCc3ccccc3C2)c2ccc(C)c(C)c2)cc1,18µM*,nt,2%,13%,16µM*,5%[12.3 µM]
Cc1ccc(CNS(=O)(=O)c2cc3c(cc2Cl)NC(=O)CO3)o1,?,nt,-11%,10%,?,0%
c1ccc(CCNc2ccc3ncc(-c4cccc5ccccc45)n3n2)nc1,?,0%,nt,nt,?,nt
COc1cccc(C(=O)NCC(=O)N2CCC(C)CC2)c1,-4%,-2%,1%,13%,1%,2%
O=C(c1c(F)cccc1F)N1CCCC(c2nc(-c3ccc(F)cc3)no2)C1 (stereo not drawn),16µM*,-13%,-5%,-10%,23µM*,nt
OC[C@]1(O)OC[C@@H](O)[C@H](O)[C@@H]1O,0%,nt,nt,nt,-27%,nt
Cc1cc(C)c(S(=O)(=O)NCC2CCC(C(=O)NCCc3ccccc3)CC2)c(C)c1 (stereo not drawn),15µM*,nt,1%,15%,15µM*,-1%
CCC(C)Sc1cccc(-c2nc3cnccn3c2NC2CCCCC2)c1 (stereo not drawn),16µM*,-2%,?,-13%,21µM*,-9%
COc1ccc(S(=O)(=O)c2c(Nc3c(C)cccc3C)sc(C(=O)c3ccc4c(c3)OCO4)c2N)cc1,2.9µM*,nt,-10%,-3%,5.2µM*,1%
O=C(N/N=C/c1ccc([N+](=O)[O-])s1)c1ccccc1,4.1µM*,-9%,-22%,-4%,4.6µM*,-5%
O=C(NCCc1cccs1)Nc1nnc([C@H]2C[C@H](O)[C@@H](CO)O2)s1,-1%,0%,nt,nt,-12%,nt
COC(=O)c1ccc(C(=O)Nc2ccc3nc(-c4cccnc4)[nH]c3c2)cc1,5.2µM*,-7%,2%,0%,-16%,-2%
Cc1ccc(Cn2ncc3c(N4CCOCC4)ncnc32)cc1,-29%,-6%,-7%,6%,?,4%
CCOC(=O)c1sc2ccccc2c1S(=O)(=O)Nc1ccc(CC)cc1,23µM*,nt,-15%,1%,?,2%
CC(=O)c1c(C)[nH]c(C(=O)OCC(=O)C(C)(C)C)c1C,-5%,-6%,1%,-3%,-14%,8%
CC(C)(C)N1CC(C(=O)Nc2ccc(S(=O)(=O)N3CCCCC3)cc2)CC1=O (stereo not drawn),1.6µM*,-8%,-21%,-23%,?,-14%
CCc1cc(C(=O)N2CCCC(C(=O)c3cccc4ccccc34)C2)n(C)n1 (stereo not drawn),15µM*,-2%,-12%,-7%,?,3%
CCCCN1C(=O)c2ccccc2C1=O,nt,nt,nt,nt,nt,1%
COc1ccc(C(=O)COc2ccccc2C(=O)Nc2ccccc2)cc1,18µM*,-9%,-5%,-3%,12µM*,0%
CC(=O)Nc1ccc(NC(=O)C2(C)Cc3c(-c4cccc(C(F)(F)F)c4)ccnc3O2)cc1 (stereo not drawn),?,5%,nt,nt,?,nt
COc1cccc([C@@H]2CC=C(C(=O)O)CN2S(=O)(=O)c2ccc(C)cc2)c1,-15%,0%,-4%,-11%,?,4%
COc1ccc(N2CCN(C(CNC(=O)C(=O)NCc3cccnc3)c3cccnc3)CC2)cc1 (stereo not drawn),?,nt,3%,6%,?,5%
